Only some compounds are listed: those with a hit (about 1.2% of all), similar ones and a draw of the others.
Gli-Sufu block = blocks Gli-Sufu signaling in a luciferase reporter. Sufu-KO-LIGHT fibroblasts, Gli luciferase reporter luminescence. inhibition, % at 5 µM. 340,000 compounds, 0.74% hits. AID 588413;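 active means inhibition above about 55%, limit read from the data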
SRC1 inh = inhibitors of human steroid receptor coactivator 1 (SRC1) | Q15788 | HEK293 GAL4-SRC1 luciferase reporter, luminescence | inhibition, % at 3.6 µM | 360,000 compounds, 0.12% hits;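 active means inhibition above the campaign mean plus 3 SD, with each screening campaign given its own cutoff, cut at about 60% in these data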
NCOA2 inhibitor = human SRC2 (NCOA2) inhibition | Q15596 | HEK293 GAL4-SRC2 luciferase reporter, luminescence | inhibition, % at 9 µM | 370,000 compounds, 0.17% hits | AID 651957;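 active means inhibition above the mean inhibition of all tested compounds plus 3 SD, set per campaign, cut at about 52% in these data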
NR2F2 inh = blocks human COUP-TFII nuclear receptor; P24468; HEK293T NGFI-A luciferase reporter, luminescence; inhibition, % at 8.6 µM; 370,000 compounds, 0.7% hits; AID 686940;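 active means inhibition above a per-plate cutoff, mean inhibition of test wells between control levels plus 3 SD, cut at about 38% in these data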;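 further: cells cotransfected with COUP-TFII expression vector driving the NGFI-A reporter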
LRH-1 inv ag = suppresses constitutive activity of human LRH-1; HEK293T StAR-luciferase reporter, LRH-1 transfected, 24 h; 360,000 compounds, 0.13% hits; AID 602396; inhibition, % at 3.6 µM;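 active means inhibition above the mean inhibition of all tested compounds plus 3 SD, cut at about 73% in these data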
NCOA3 inh = inhibits human SRC3 coactivator. Q9Y6Q9. HEK293 GAL4-SRC3 luciferase reporter, luminescence. inhibition, % at 3.6 µM. 360,000 compounds, 0.17% hits;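 active means inhibition above a per-campaign cutoff, the mean of all compounds plus 3 SD, cut at about 60% in these data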;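 further: higher means less SRC3-driven luciferase light from the GAL4 reporter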
Gal4-VP16 ctr = VP16 inhibition counter-screen for COUP-TFII. HEK293 Gal4-VP16 luciferase reporter, luminescence. 2,500 compounds, 25% hits. inhibition, % at 8.5 µM. shares compounds with NR2F2 inh; in the data active means inhibition above about 13%
COUP-TFII conf = confirmation of human COUP-TFII (NR2F2) inhibitors; 2,500 compounds, 45% hits; shares compounds with NR2F2 inh; HEK293 NGFI-A luciferase reporter, luminescence; inhibition, % at 8.5 µM;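 active means mean inhibition over three repeats above a set limit taken from the earlier primary screen, cut at about 38% in these data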
Numbers stand for hits.

CCCCCCCn1c(=O)c(C(=O)OC)c(N)c2ccccc21 was read as Gli-Sufu block inactive, SRC1 inh inactive, NCOA2 inhibitor inactive, NR2F2 inh inactive, LRH-1 inv ag inactive and NCOA3 inh inactive.
Screening CS(=O)(=O)N1CCc2cc(-c3csc(NC(=O)C(c4ccccc4)c4ccccc4)n3)ccc21 returned Gli-Sufu block inactive, SRC1 inh inactive, NCOA2 inhibitor inactive, NR2F2 inh inactive, LRH-1 inv ag inactive and NCOA3 inh inactive.
CC(=O)c1c(C(C)=O)c(C)n(Cc2ccc(Cl)cc2)c1C was read as Gli-Sufu block inactive, SRC1 inh inactive, NCOA2 inhibitor inactive, NR2F2 inh 43, LRH-1 inv ag inactive, NCOA3 inh inactive, Gal4-VP16 ctr inactive and COUP-TFII conf inactive.
O=C(NN=Cc1c(O)ccc2ccccc12)c1ccc2c(c1)OCO2 was read as Gli-Sufu block inactive, SRC1 inh inactive, NCOA2 inhibitor inactive, NR2F2 inh inactive, LRH-1 inv ag inactive and NCOA3 inh inactive.
COC(=O)c1ccccc1NS(C)(=O)=O was read as Gli-Sufu block inactive, SRC1 inh inactive, NCOA2 inhibitor inactive, NR2F2 inh 103, LRH-1 inv ag inactive, NCOA3 inh inactive, Gal4-VP16 ctr inactive and COUP-TFII conf inactive.
Screening COc1ccc(OC)c(C2(O)CSC(=Nc3cccnc3)N2Cc2ccco2)c1 (stereo not drawn) returned Gli-Sufu block inactive, SRC1 inh inactive, NCOA2 inhibitor inactive, NR2F2 inh inactive, LRH-1 inv ag inactive and NCOA3 inh inactive.
`Cc1ccc(-n2c(-c3ccccc3)c[n+]3c2CCc2ccccc2-3)c(C)c1` gave Gli-Sufu block 87, SRC1 inh inactive, NCOA2 inhibitor inactive, NR2F2 inh 64, LRH-1 inv ag inactive, NCOA3 inh 71, Gal4-VP16 ctr 17 and COUP-TFII conf 57.
For CN(C(=O)OC(C)(C)C)c1ccc(-c2nc3ccccc3s2)cc1 the results were Gli-Sufu block 89.6, SRC1 inh 86.2, NCOA2 inhibitor 85.3, NR2F2 inh 97.2, LRH-1 inv ag 84.8, NCOA3 inh 87.3, Gal4-VP16 ctr 86.7 and COUP-TFII conf 107.2.
CCc1nc(Nc2ccncc2)c2oc3ccccc3c2n1 was read as Gli-Sufu block inactive, SRC1 inh inactive, NCOA2 inhibitor inactive, NR2F2 inh inactive, LRH-1 inv ag inactive and NCOA3 inh inactive.
`Cc1cccc(C)c1NC(=O)c1cc(S(=O)(=O)N2CCc3ccccc32)cn1C` gave Gli-Sufu block inactive, SRC1 inh inactive, NCOA2 inhibitor inactive, NR2F2 inh inactive, LRH-1 inv ag inactive and NCOA3 inh inactive.
`COc1ccc(CNC(=O)c2cccc3c(-c4cccnc4)coc23)cc1OC` gave SRC1 inh inactive, NCOA2 inhibitor inactive, NR2F2 inh 82, LRH-1 inv ag inactive, NCOA3 inh inactive, Gal4-VP16 ctr inactive and COUP-TFII conf 75.
Screening O=C(OC12CCCN(C1)/C(=C/c1ccncc1)C2)c1ccco1 (stereo not drawn) returned NCOA2 inhibitor inactive, NR2F2 inh 38, Gal4-VP16 ctr inactive and COUP-TFII conf inactive.
CC(C)(C)OC(=O)NCCCCCc1cn([C@@H](CO)C(=O)NCCCCCCCCCCC(=O)N2CCN(C(=O)OC(C)(C)C)CC2)nn1 was read as Gli-Sufu block 60, SRC1 inh inactive, NCOA2 inhibitor 54, NR2F2 inh 69, LRH-1 inv ag inactive, NCOA3 inh 72, Gal4-VP16 ctr inactive and COUP-TFII conf 79.
Screening CCOc1ccc(C(=O)Nc2nc3ccccc3[nH]2)cc1OCC returned Gli-Sufu block inactive, SRC1 inh inactive, NCOA2 inhibitor inactive, NR2F2 inh 52, LRH-1 inv ag inactive, NCOA3 inh inactive, Gal4-VP16 ctr inactive and COUP-TFII conf inactive.
O=C(c1ccc(Cl)c(S(=O)(=O)N2CCCCCC2)c1)N1CCN(c2ccccn2)CC1 was read as Gli-Sufu block inactive, SRC1 inh inactive, NCOA2 inhibitor inactive, NR2F2 inh 42, LRH-1 inv ag inactive, NCOA3 inh inactive, Gal4-VP16 ctr inactive and COUP-TFII conf inactive.
`COc1cccc(N2CCN(CC(=O)NCc3ccco3)CC2)c1` gave NCOA2 inhibitor inactive and NR2F2 inh inactive.
For Cc1ccc(OCc2nnc(SCc3nc4ccccc4[nH]3)n2Cc2ccco2)cc1 the results were Gli-Sufu block inactive, SRC1 inh inactive, NCOA2 inhibitor inactive, NR2F2 inh 42, LRH-1 inv ag inactive, NCOA3 inh inactive, Gal4-VP16 ctr inactive and COUP-TFII conf inactive.
`CCN1CCN(c2cc(C)c3cc(NC(=S)N4CCCC(C)C4)ccc3n2)CC1` (stereo not drawn) gave Gli-Sufu block inactive, SRC1 inh inactive, NCOA2 inhibitor inactive, NR2F2 inh 46, LRH-1 inv ag inactive, NCOA3 inh inactive, Gal4-VP16 ctr 26 and COUP-TFII conf inactive.
`c1ccc(C[C@H]2CN=C(Nc3ccccc3)N2CCC2CCCC2)cc1` gave Gli-Sufu block inactive, SRC1 inh inactive, NCOA2 inhibitor inactive, NR2F2 inh inactive, LRH-1 inv ag inactive and NCOA3 inh inactive.
For COc1ccccc1N(/N=C1\Sc2ccccc2C1=O)C(C)=O the results were Gli-Sufu block inactive, SRC1 inh inactive, NCOA2 inhibitor inactive, NR2F2 inh 39, LRH-1 inv ag inactive, NCOA3 inh inactive, Gal4-VP16 ctr inactive and COUP-TFII conf inactive.
Screening CCN(CC)S(=O)(=O)c1cccc(C(=O)Nc2ccc(C#N)cc2)c1 returned Gli-Sufu block inactive, SRC1 inh inactive, NCOA2 inhibitor inactive, NR2F2 inh 55, LRH-1 inv ag inactive, NCOA3 inh inactive, Gal4-VP16 ctr inactive and COUP-TFII conf 40.
COc1cccc(N2CCN(C(=O)c3ccc(CSc4nc5ccncc5[nH]4)cc3)CC2)c1 was read as Gli-Sufu block inactive, SRC1 inh inactive, NCOA2 inhibitor inactive, NR2F2 inh 42.0, LRH-1 inv ag inactive, NCOA3 inh inactive, Gal4-VP16 ctr inactive and COUP-TFII conf inactive.
Screening C=CCN1C(=O)[C@@H](CC(=O)NCCCOC)[C@]2(C(=O)OC)CCCCC=C12 returned NCOA2 inhibitor inactive and NR2F2 inh inactive.
For CCN(CC)S(=O)(=O)c1cccc(C(=O)Nc2cc(C)cc(C)c2)c1 the results were Gli-Sufu block inactive, SRC1 inh inactive, NCOA2 inhibitor inactive, NR2F2 inh inactive, LRH-1 inv ag inactive and NCOA3 inh inactive.
For CC(=O)N1c2ccc(S(=O)(=O)N3CCCC(C(=O)Nc4ccc(F)cc4)C3)cc2CC1C (stereo not drawn) the results were Gli-Sufu block inactive, SRC1 inh inactive, NCOA2 inhibitor inactive, NR2F2 inh 46, LRH-1 inv ag inactive, NCOA3 inh inactive, Gal4-VP16 ctr inactive and COUP-TFII conf inactive.
For COc1cccc(C(=O)NCC2CCN(C(=O)C(=O)c3cc4ccccc4o3)CC2)c1 the results were NCOA2 inhibitor inactive and NR2F2 inh inactive.
O=C(NCc1cccc(Cl)c1)c1cccc2c(-c3cccnc3)coc12 was read as SRC1 inh inactive, NCOA2 inhibitor inactive, NR2F2 inh 42, LRH-1 inv ag inactive, NCOA3 inh inactive, Gal4-VP16 ctr inactive and COUP-TFII conf inactive.
`CCOC(=O)c1sc(NC(=O)c2cc(-c3ccc(C)cc3)nc3ccccc23)c(C#N)c1C` gave Gli-Sufu block inactive, SRC1 inh inactive, NCOA2 inhibitor inactive, NR2F2 inh inactive, LRH-1 inv ag inactive and NCOA3 inh inactive.
